HT1080NT lethal = kills 2HG-producing HT-1080-NT fibrosarcoma cells; HT-1080-NT fibrosarcoma viability, CellTiter-Glo ATP luminescence, 48 h; Potency, µM (highest dose often 46.1 µM), without a hit: at the top dose activity, negative = less viability, actives largely listed as cytotoxic; 360,000 compounds, 1.6% hits; AID 686970;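 also: NT is the 2HG producing partner of a matched IDH1 knockdown line; potency is read from the fitted curve at half-maximal effect; 0% = DMSO-treated cells and -100% = media-only wells without cells; nearly all actives have a fitted effect of over 55% in size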
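Compounds were tested in concentration-response format on HT-1080-NT cells for 48 hours at 37 degrees C. Cell viability came from CellTiter-Glo luminescence; curves were classified by r2, response magnitude and activity.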
HT1080 IDH1KD tx = HT-1080 IDH1 knockdown cell toxicity (counter line). HT-1080 IDH1 knockdown viability, ATP luminescence, 48 h. Potency, µM (series often up to 46.1 µM), for the others: at the top dose activity, negative = toxicity, hits mostly cytotoxic. 360,000 compounds, 2% hits;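 also: potency is read from the fitted curve at half-maximal effect; 0% = DMSO wells and -100% = cell-free medium wells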
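After a 2 h attachment period, IDH1KD HT-1080 cells took pin-transferred compound for 48 h at 37 °C; ATP-based luminescence after 10 min room-temperature reagent incubation reported viability.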
DT40 TDP1 CPT = growth inhibition of DT40 Tdp1-/-;hTDP1 cells with camptothecin (screen for TDP1 inhibitors). Potency, µM (highest dose often 46.2 µM), inactives show at the top dose activity change, negative = growth inhibition, actives largely listed as inhibitors. chicken DT40 Tdp1-/-;hTDP1 cells + 20 nM CPT, ATP luminescence, 48 h. AID 686979. 420,000 compounds, 12% hits; also: potency is read from the fitted curve at half-maximal effect; nearly all actives have a fitted effect of over 55% in size
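Cell growth measured by CellTiter-Glo luminescence after a minimum 48 h, 37 C compound exposure with 20 nM CPT in Tdp1-knockout DT40 cells stably expressing hTDP1, seeded 400/well; qHTS titration format.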
IL1B secr inh = inflammasome signaling inhibition, IL-1 beta readout; activity change, % at 57.5 µM; 360,000 compounds, 4.7% hits; THP-1 LPS/ATP IL-1B secretion, AlphaLISA, 16 h; active compounds read low; in the data active = activity change below about -50%; inconclusive = mostly about -30% to -49%
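Secreted IL-1B measured by AlphaLISA bead assay after 16 h compound exposure of THP-1 cells; compounds (final up to 57.5 uM) added 1 h before LPS (250 ng/mL) and ATP (1.25 mM) stimulation; lower signal means less secretion.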
TDP1 cell noCPT = qHTS for Inhibitors of human tyrosyl-DNA phosphodiesterase 1 (TDP1): qHTS in cells in absence of CPT | DT40 Tdp1-/- hTDP1 cells, no CPT, ATP luminescence, 48 h | Potency, µM (doses to about 46.2 µM), inactives show at the top dose activity change, negative = growth inhibition, actives largely listed as inhibitors | 420,000 compounds, 15% hits | AID 686978, 2013; also: potency is read from the fitted curve at half-maximal effect; nearly all actives have a fitted effect of over 55% in size
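Stably hTDP1-transfected Tdp1-null chicken DT40 cells were treated with library compounds minus camptothecin and grown for at least 48 hr at 37 °C, after which cellular ATP was quantified by luminescence.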
Active calls of the source: *; [ ] = another dose, or the depositor's remark. This is a sample that favours compounds with a hit; in the whole collection about 19% have one here. Unless noted, calls follow the shape of the dose curve; as a rule, active = well fitted curve in the direction sought with a large enough effect; inconclusive = small, poorly fitted or top-dose-only effect, or another doubt; inactive = no such curve, though single readings can be large; an effect the other way counts as inactive or inconclusive. Unless noted, % is scaled to controls: 0 for no effect and ±100 for the full control effect.

`COC(=O)N1CCC2(CCCN(c3cccc(-c4ccccc4)c3)C2)CC1` gave DT40 TDP1 CPT 8.1% and TDP1 cell noCPT inconclusive.
`CCc1ccc(C(=O)CC2(O)C(=O)N(CCc3ccccc3)c3ccc(Cl)cc32)cc1` (configuration not stated) gave DT40 TDP1 CPT 18.4µM* and TDP1 cell noCPT 16.4µM*.
Cc1cc(C)cc(OCCCCn2cncn2)c1 was read as HT1080NT lethal 7.9%, HT1080 IDH1KD tx 12.9%, DT40 TDP1 CPT -4.1%, IL1B secr inh 22.2 and TDP1 cell noCPT -0.2%.
Screening O=C1CC(C(=O)N2CCOc3ccc(CN4CCC(Oc5cccnc5)CC4)cc3C2)c2ccccc21 (configuration not stated) returned DT40 TDP1 CPT -5.7%[9.04 µM] and TDP1 cell noCPT inconclusive.
Screening O=C(CSc1nc2ccccc2s1)N1N=C(c2cccs2)CC1c1ccc(F)cc1 (configuration not stated) returned HT1080NT lethal -0.6%, HT1080 IDH1KD tx -5.2%, DT40 TDP1 CPT inconclusive, IL1B secr inh -6.8 and TDP1 cell noCPT inconclusive.
`COc1ccc(-c2nnc(SC(C)C(=O)Nc3c(C)n(C)n(-c4ccccc4)c3=O)o2)cc1` (configuration not stated) gave HT1080NT lethal 2.5%, HT1080 IDH1KD tx 1.6%, DT40 TDP1 CPT -17.7%, IL1B secr inh -8.8 and TDP1 cell noCPT -42.3%.
Screening COCCN(Cc1cc2cc(C)ccc2n2nnnc12)C(=S)Nc1ccc(OC)cc1 returned HT1080NT lethal 4.4%, HT1080 IDH1KD tx -2.8%, DT40 TDP1 CPT inconclusive, IL1B secr inh 9.5 and TDP1 cell noCPT inconclusive.
COc1ccc(N2CCN(c3ncnc4c3[nH]c3ccccc34)CC2)cc1 was read as HT1080NT lethal -9.5%, HT1080 IDH1KD tx -12.1%, DT40 TDP1 CPT 3.66µM*, IL1B secr inh -29.6 and TDP1 cell noCPT 2.31µM*.
Screening CCCOc1ccc(C(=O)CCC(=O)NNC(=O)c2ccncc2)cc1 returned HT1080NT lethal 4.0%, HT1080 IDH1KD tx -1.4%, DT40 TDP1 CPT 7.2%, IL1B secr inh 13.3 and TDP1 cell noCPT 8.4%.
For CN(Cc1ccccc1)C(=O)c1ccc(Nc2nc(CN)cs2)nc1 the results were HT1080NT lethal -8.3%, HT1080 IDH1KD tx 1.9%, DT40 TDP1 CPT -16.1%, IL1B secr inh -19.9 and TDP1 cell noCPT -16.7%.
COc1ccccc1C(=O)Nc1cc2c(cc1N1CCCCC1)n(C)c(=O)n2C was read as DT40 TDP1 CPT 5.8µM* and TDP1 cell noCPT 13µM*.
Screening Cc1ccc(N2CCN(c3ccc(C)cc3)C2c2cccnc2)cc1 returned HT1080NT lethal -27.0%, HT1080 IDH1KD tx -0.8%[9.24 µM], DT40 TDP1 CPT 23.1µM*, IL1B secr inh -86.2* and TDP1 cell noCPT inconclusive.
For CC(=O)Oc1ccc(C(=O)Nc2ccc(S(=O)(=O)NCC3CCCO3)cc2)cc1 (configuration not stated) the results were HT1080NT lethal -10.0%, HT1080 IDH1KD tx -7.8%, DT40 TDP1 CPT inconclusive, IL1B secr inh -13.2 and TDP1 cell noCPT inconclusive.
N/C(=N\OC(=O)c1ccc(Cl)c([N+](=O)[O-])c1)c1ccccn1 was read as HT1080NT lethal inconclusive, HT1080 IDH1KD tx 16.4µM*, DT40 TDP1 CPT -4.9%, IL1B secr inh -107.5* and TDP1 cell noCPT -20.0%.
O=[N+]([O-])c1ccc(N2CCC(=NOCc3ccc(Cl)cc3)CC2)cc1 was read as HT1080NT lethal inconclusive, HT1080 IDH1KD tx -29.7%, DT40 TDP1 CPT 20.6µM*, IL1B secr inh inconclusive and TDP1 cell noCPT 10.3µM*.
CCOC(=O)c1c(-c2ccc(C)cc2)csc1NC(=O)c1cc(=O)c2cc(Cl)ccc2o1 was read as DT40 TDP1 CPT 2.2% and TDP1 cell noCPT 4.61µM*.

Screens (PubChem BioAssay)
